# In the supplement of paper PMC8728848:
# The entries come from a sample that favours the strongest signals as a whole.
# Tests used:
# Experiment in all cases: glycan array binding signal (z-score within array); higher = stronger binding
# Settings in all cases: glycan notation: IUPAC condensed, linker removed
# [1] = target: GlcA(b1-3)GlcNAc
# How it was run: (§1)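 Negative Z-scores can be read as non-binding. The Z-score is calculated within each array and then averaged across arrays of one protein sequence at different concentrations or buffers and across linkers. Arrays, 3228 in all, were curated from the Consortium for Functional Glycomics database and kept only where the protein sequence was available.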
# [2] = target: GlcA(b1-6)Gal
# How it was run: as §1
# [3] = target: GlcNAc(a1-4)Gal(b1-4)GlcNAc(b1-3)Gal(b1-4)GlcNAc
# How it was run: as §1
# [4] = target: GlcNAc(a1-6)Gal(b1-4)GlcNAc
# How it was run: as §1
# [5] = target: GlcNAc(b1-3)Gal(b1-4)GlcNAc(b1-2)Man(a1-3)[GlcNAc(b1-3)Gal(b1-4)GlcNAc(b1-2)Man(a1-6)]Man(b1-4)GlcNAc(b1-4)GlcNAc
# How it was run: as §1
# [6] = target: GlcNAc(b1-3)Gal(b1-4)GlcNAc(b1-3)Gal(b1-4)GlcNAc(b1-3)Gal(b1-4)GlcNAc(b1-2)[GlcNAc(b1-3)Gal(b1-4)GlcNAc(b1-3)Gal(b1-4)GlcNAc(b1-3)Gal(b1-4)GlcNAc(b1-6)]Man(a1-6)[GlcNAc(b1-3)Gal(b1-4)GlcNAc(b1-3)Gal(b1-4)GlcNAc(b1-3)Gal(b1-4)GlcNAc(b1-2)Man(a1-3)]Man(b1-4)GlcNAc(b1-4)[Fuc(a1-6)]GlcNAc
# How it was run: as §1
# [7] = target: GlcNAc(b1-3)Gal(b1-4)GlcNAc(b1-3)Gal(b1-4)GlcNAc(b1-3)Gal(b1-4)GlcNAc(b1-3)Gal(b1-4)GlcNAc(b1-2)[GlcNAc(b1-3)Gal(b1-4)GlcNAc(b1-3)Gal(b1-4)GlcNAc(b1-3)Gal(b1-4)GlcNAc(b1-3)Gal(b1-4)GlcNAc(b1-6)]Man(a1-6)[GlcNAc(b1-3)Gal(b1-4)GlcNAc(b1-3)Gal(b1-4)GlcNAc(b1-3)Gal(b1-4)GlcNAc(b1-3)Gal(b1-4)GlcNAc(b1-2)Man(a1-3)]Man(b1-4)GlcNAc(b1-4)[Fuc(a1-6)]GlcNAc
# How it was run: as §1
# [8] = target: GlcNAc(b1-3)Gal(b1-4)GlcNAc(b1-3)[GlcNAc(b1-3)Gal(b1-4)GlcNAc(b1-3)]GalNAc
# How it was run: as §1
# [9] = target: GlcNAc(b1-3)Gal(b1-4)GlcNAc(b1-6)[GlcNAc(b1-3)]Gal(b1-4)GlcNAc
# How it was run: as §1
# [10] = target: GlcNAc(b1-3)GalNAc
# How it was run: as §1
# [11] = target: GlcNAc(b1-6)GalNAc
# How it was run: as §1
# [12] = target: Kdn(a2-3)Gal(b1-3)GalNAc
# How it was run: as §1
# [13] = target: Man(a1-3)[Man(a1-6)]Man(a1-6)[Man(a1-3)]Man
# How it was run: as §1
# [14] = target: Man(a1-3)[Man(a1-6)]Man(a1-6)[Man(a1-3)]Man(b1-4)GlcNAc(b1-4)GlcNAc
# How it was run: as §1
# [15] = target: Man(a1-3)[Man(a1-6)]Man(b1-4)GlcNAc(b1-4)GlcNAc
# How it was run: as §1
# [16] = target: Neu5Ac(a2-3)Gal
# How it was run: as §1
# [17] = target: Neu5Ac(a2-3)Gal(b1-4)GlcNAc(b1-3)Gal(b1-4)GlcNAc(b1-3)[Neu5Ac(a2-3)Gal(b1-4)GlcNAc(b1-3)Gal(b1-4)GlcNAc(b1-6)]GalNAc
# How it was run: as §1
# [18] = target: Neu5Ac(a2-3)Gal(b1-4)GlcNAc(b1-3)Gal(b1-4)[Fuc(a1-3)]GlcNAc
# How it was run: as §1
# [19] = target: Neu5Ac(a2-3)Gal(b1-4)[Fuc(a1-3)]GlcNAc(b1-3)GalNAc
# How it was run: as §1
# [20] = target: Neu5Ac(a2-3)GalNAc(b1-4)GlcNAc
# How it was run: as §1
# [21] = target: Neu5Ac(a2-6)Gal(b1-4)GlcNAc(b1-2)Man
# How it was run: as §1
# [22] = target: Neu5Ac(a2-6)Gal(b1-4)GlcNAc(b1-2)Man(a1-6)[Gal(b1-4)GlcNAc(b1-2)Man(a1-3)]Man(b1-4)GlcNAc(b1-4)GlcNAc
# How it was run: as §1
# [23] = target: Neu5Ac(a2-6)Gal(b1-4)GlcNAc(b1-2)Man(a1-6)[GlcNAc(b1-2)Man(a1-3)]Man(b1-4)GlcNAc(b1-4)GlcNAc
# How it was run: as §1
# [24] = target: Neu5Ac(a2-6)Gal(b1-4)GlcNAc(b1-3)Gal(b1-4)GlcNAc(b1-2)Man(a1-3)[Neu5Ac(a2-6)Gal(b1-4)GlcNAc(b1-3)Gal(b1-4)GlcNAc(b1-2)Man(a1-6)]GalNAc
# How it was run: as §1
# [25] = target: Neu5Ac(a2-6)Gal(b1-4)GlcNAc(b1-3)Gal(b1-4)GlcNAc(b1-3)[Neu5Ac(a2-6)Gal(b1-4)GlcNAc(b1-3)Gal(b1-4)GlcNAc(b1-6)]GalNAc
# How it was run: as §1
# [26] = target: Neu5Ac(a2-6)Gal(b1-4)GlcNAc(b1-6)[Gal(b1-3)GlcNAc(b1-3)]Gal(b1-4)Glc
# How it was run: as §1
# [27] = target: Neu5Gc(a2-3)Gal(b1-3)GlcNAc
# How it was run: as §1
# [28] = target: Neu5Gc(a2-8)Neu5Gc(a2-3)Gal(b1-4)GlcNAc
# How it was run: as §1
binder,measurement,setting,value
HFR-3 (Triticum aestivum) (protein) MKGLLLCALALAFAAVTTHAQLQSCPTRCGKQADGMECPNNLCCSKDGYCGLGVDYCSAGAGCQSGACYDNKICGAQANGTLCRNNHCCSSGGRCGYGREYCSNGCQGGPCWADLKCGHLDNGKLCPNNLCCSQYGYCGLGPEFCGTGCQNGACSTDKPCGNKANGAPCTNNYCCSQYGSCGLGKDYCGTGCQNGACN,glycan array binding signal (z-score),[1],0.799
same,glycan array binding signal (z-score),[2],-0.641
same,glycan array binding signal (z-score),[3],0.598
same,glycan array binding signal (z-score),[4],-0.582
same,glycan array binding signal (z-score),[5],0.65
same,glycan array binding signal (z-score),[6],2.43
same,glycan array binding signal (z-score),[7],1.15
same,glycan array binding signal (z-score),[8],0.04
same,glycan array binding signal (z-score),[9],-1.09
same,glycan array binding signal (z-score),[10],2.18
same,glycan array binding signal (z-score),[11],-0.591
same,glycan array binding signal (z-score),[12],2.75
same,glycan array binding signal (z-score),[13],2.17
same,glycan array binding signal (z-score),[14],3.89
same,glycan array binding signal (z-score),[15],0.828
same,glycan array binding signal (z-score),[16],-0.367
same,glycan array binding signal (z-score),[17],0.555
same,glycan array binding signal (z-score),[18],-0.597
same,glycan array binding signal (z-score),[19],-0.052
same,glycan array binding signal (z-score),[20],1.18
same,glycan array binding signal (z-score),[21],0.755
same,glycan array binding signal (z-score),[22],-0.801
same,glycan array binding signal (z-score),[23],-0.077
same,glycan array binding signal (z-score),[24],0.189
same,glycan array binding signal (z-score),[25],0.943
same,glycan array binding signal (z-score),[26],-0.251
same,glycan array binding signal (z-score),[27],-0.969
same,glycan array binding signal (z-score),[28],-0.961
